Measurements reported in PubChem BioAssay (NCATS).
Records with an inconclusive call do not appear. Active and inactive are the calls of the source. Unless noted, calls follow the shape of the dose curve; as a rule, active = well fitted curve in the direction sought with a large enough effect; inconclusive = small, poorly fitted or top-dose-only effect, or another doubt; inactive = no such curve, though single readings can be large; an effect the other way counts as inactive or inconclusive.

Legend:
[1] = Cell Viability - BJ (AID 421; calls by dose curve;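 also: potency is read from the fitted curve at half-maximal effect; cells exposed to compound for 40 hours at 37 °C before readout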); conditions: BJ fibroblast viability, qHTS
In short: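 Cytotoxicity as drop in intracellular ATP (CellTiter-Glo, 20 min RT) after 40 hr compound exposure of BJ fibroblasts at 37 °C. Titrations scaled between DMSO and 100 uM tamoxifen, Hill-fitted for AC50.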

[2] = Cell Viability - Jurkat (AID 426;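 active = dose-dependent loss of cell ATP signal giving a full or clear fitted curve, ranked by lower potency value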; also: potency is read from the fitted curve at half-maximal effect); conditions: qHTS
In short: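 qHTS, 1536-well; Jurkat E6-1, 5000 cells/well, complete medium; cpd 40 hr, 37 °C; CellTiter-Glo 20 min RT; luminescence. AC50 by Hill fit.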

[3] = Cell Viability - Hek293 (AID 427;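 active = compounds whose dose-response curve shows a full or clear partial loss of cell viability, called from curve shape rather than a numeric limit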;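 also: potency is read from the fitted curve at half-maximal effect; cells exposed to compound for 40 hours at 37 °C before reading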); conditions: qHTS
In short: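 Luminescent ATP content (CellTiter-Glo, 20 min at room temperature) was measured after a 40 hr, 37 °C compound exposure of HEK293 cells. AC50 values came from Hill-equation fits of qHTS concentration-response data normalized to DMSO and 100 uM tamoxifen.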

[4] = Cell Viability - HepG2 (AID 433; calls by dose curve;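 also: potency is read from the fitted curve at half-maximal effect; potency for ATP loss meaning cytotoxicity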); conditions: qHTS
In short: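 Cytotoxicity is scored as loss of intracellular ATP in HepG2 cells exposed to compounds for 40 h. Concentration-response curves, normalized to DMSO and 100 uM tamoxifen, give AC50 values.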

[5] = Cell Viability - MRC5 (AID 434; calls by dose curve;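 also: potency is read from the fitted curve at half-maximal effect; potency reflects cytotoxicity seen as loss of intracellular ATP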); conditions: MRC5 lung fibroblast viability, qHTS
In short: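 MRC5 normal human lung fibroblasts (1500/well) were treated with compounds for 40 hr at 37 °C in complete medium, and viable cells were measured as intracellular ATP by CellTiter-Glo luminescence. AC50 came from Hill fits, normalized to DMSO and 100 uM tamoxifen.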

[6] = Cell Viability - SK-N-SH (AID 435; calls by dose curve;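 also: potency is read from the fitted curve at half-maximal effect; compound exposure lasted 40 h at 37 °C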); conditions: SK-N-SH neuroblastoma cell viability qHTS
In short: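 Cells seeded at 1500 per well and incubated 5 hr at 37 °C. Compound added, then 40 hr at 37 °C. CellTiter-Glo added, 20 min at room temperature, luminescence read.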

[7] = Cell Viability - N2a (AID 540); conditions: N2a mouse neuroblastoma cell viability; at 92.2 µM (top of the series);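 also: plate controls were DMSO alone for no effect and tamoxifen control for full effect; nearly all actives have a fitted effect of over 45% in size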
In short: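 Luminescent ATP signal (CellTiter-Glo, 20 min at room temperature) served as the viability read-out after N2a cells were treated with compounds for 40 hours at 37 °C. Concentration-response data were fitted to the Hill equation for AC50.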

[8] = Cell Viability - NIH 3T3 (AID 541); conditions: NIH 3T3 cell viability, qHTS; activity change, negative = cytotoxicity: at 92.2 µM (top of the series);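 also: plate controls were DMSO alone for no effect and tamoxifen positive control for full effect; nearly all actives have a fitted effect of over 25% in size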
In short: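 Luminescent ATP signal (CellTiter-Glo) served as the viability read-out after NIH 3T3 cells were exposed to compounds over a concentration range for 40 hr at 37 °C. Hill-equation modelling of concentration-response data gave AC50.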

[9] = Cell Viability - HUV-EC-C (AID 542); also: % is scaled to controls: 0 for no effect and ±100 for the full control effect; nearly all actives have a fitted effect of over 35% in size
In short: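 qHTS cytotoxicity: HUV-EC-C, 1000 cells/well, 5 hr settle, compound 40 hr 37 °C, CellTiter-Glo, luminescence. AC50 via Hill equation.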

[10] = Cell Viability - H-4-II-E (AID 543); also: % is scaled to controls: 0 for no effect and ±100 for the full control effect; nearly all actives have a fitted effect of over 35% in size
In short: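 Luminescent ATP signal (CellTiter-Glo) served as the viability read-out, with cytotoxicity seen as a concentration-dependent ATP drop. Cells were treated for 40 hours in complete medium. AC50 values derive from Hill-equation modelling.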

[11] = Cell Viability - SH-SY5Y (AID 544); conditions: SH-SY5Y neuroblastoma cell viability; viability change, negative = cytotoxic: at 92.2 µM (top of the series); also: nearly all actives have a fitted effect of over 55% in size
In short: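 Luminescent ATP read-out (CellTiter-Glo) measures loss of viable SH-SY5Y neuroblastoma cells after 40 hr compound exposure at 37 °C. AC50 values derive from standard Hill modelling of qHTS concentration-response data.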

[12] = Cell Viability - Renal Proximal Tubule (AID 545); conditions: renal proximal tubule cells viability; at 91.7 µM (top of the series), primary cells of rat origin unless noted; also: nearly all actives have a fitted effect of over 40% in size
In short: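 Cytotoxicity is scored as a concentration-dependent drop in cellular ATP in primary rat renal proximal tubule cells exposed for 40 hr. AC50 derives from Hill modelling.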

[13] = Cell Viability - Mesenchymal (AID 546);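 also: cells exposed to compound for 40 hours before reading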
In short: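 Normal human renal glomerulus-derived kidney mesenchymal cells, 1000 per well in complete medium, were treated with compounds for 40 hr at 37 °C. Viability was read as intracellular ATP by CellTiter-Glo luminescence; AC50 values came from Hill-equation fits of qHTS concentration-response data.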

[14] = Cellular Toxicity (caspase-3) HepG2 (AID 654);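 also: cells exposed to compound for 16 hours before reading; 0% = DMSO alone and 100% = caspase signal from 100 µM tamoxifen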
In short: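 Cells plated 5 hr at 37 °C, compound added, incubated 16 hr at 37 °C. Caspase-Glo 3/7 reagent followed, 20 min at room temperature, then luminescence read. Activation scored as signal increase; AC50 from Hill fit.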

[15] = Cellular Toxicity (caspase-3) Jurkat (AID 655); conditions: Jurkat caspase-3 activation, luminescence, DMSO = 0%, tamoxifen = 100%; at 92.2 µM (top of the series);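 also: cells exposed to compound for 16 h at 37 °C before reading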
In short: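 Caspase 3/7 activation is scored as increased luminescence in Jurkat cells cultured with compound for 16 hours in complete medium. AC50 values come from Hill fits of qHTS concentration-response data normalized to DMSO and 100 uM tamoxifen controls.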

[16] = Cellular Toxicity (caspase-3) HUV-EC-C (AID 656)
In short: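 Read-out: luminescence proportional to caspase 3/7 activity, measured 20 min after adding Caspase-Glo 3/7 reagent. Cells (HUV-EC-C) had received compound for 16 hr at 37°C. Increases relative to DMSO and 100 uM tamoxifen gave concentration-response AC50 values.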

[17] = Cellular Toxicity (caspase-3) SHSY5Y (AID 657);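 also: cells exposed to compound for 16 hours at 37 °C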
In short: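 Cells plated and incubated 5 h at 37 °C, dosed over a concentration range, incubated 16 h, then given Caspase-Glo 3/7 reagent for 1 h at room temperature before luminescence reading. Staurosporine (10 uM) defined full stimulation.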

[18] = Cellular Toxicity (caspase-3) BJ (AID 658);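 also: 0% = DMSO basal and 100% = 10 µM staurosporine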
In short: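 Luminescent aminoluciferin-substrate cleavage reports caspase 3/7 activity in normal human BJ fibroblasts after 16 hr compound exposure at 37 °C. Normalized to DMSO (basal) and 10 uM staurosporine (100%); AC50 from Hill fit of concentration-response.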

[19] = Cellular Toxicity (caspase-3) MRC-5 (AID 659);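 also: 0% = DMSO basal and 100% = 10 µM staurosporine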
In short: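 Luminescence from caspase-cleaved aminoluciferin substrate (Caspase-Glo 3/7, 1 hr RT) reports caspase 3/7 activity in MRC-5 lung fibroblasts after 16 hr compound exposure. Normalized to DMSO basal and 10 uM staurosporine as 100%; AC50 from Hill fits.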

[20] = Cellular Toxicity (caspase-3) Mesangial (AID 660);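 also: cells exposed to compound for 16 h before the caspase read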
In short: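 Mesangial cells, 1000/well, 5 h settle at 37 °C; compound 16 h, 37 °C; Caspase-Glo 3/7 reagent 20 min RT; luminescence. Norm.: DMSO = 0%, tamoxifen 100 uM = 100%. AC50, Hill fit.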

[21] = Cellular Toxicity (caspase-3) SK-N-SH (AID 661);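 also: 0% = DMSO basal and 100% = 10 µM staurosporine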
In short: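 Human neuroblastoma SK-N-SH, 1500 cells/well, 5 hr pre-incubation, then compound 16 hr, 37 °C. Caspase-Glo 3/7 reagent, 1 hr RT, luminescence. Norm. to DMSO/10 uM staurosporine; Hill-fit AC50.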

[22] = Cellular Toxicity (caspase-3) H-4-II-E (AID 663);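 also: cells exposed to compound for 16 hr before readout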
In short: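 Luminescence from caspase-cleaved aminoluciferin substrate, read 20 min after reagent addition, reports caspase 3/7 activation in rat H-4-II-E cells after 16 hr compound exposure. Normalized to DMSO (basal) and 100 uM tamoxifen (100%); AC50 from Hill fits.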

[23] = Cellular Toxicity (caspase-3) Hek293 (AID 664);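 also: cells exposed to compound for 16 h at 37 °C before readout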
In short: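 Cells plated, 5 hr at 37 °C; compounds added; 16 hr at 37 °C; Caspase-Glo 3/7 reagent, 20 min RT; luminescence read. Activation expressed relative to DMSO and 100 uM tamoxifen, AC50 by Hill model.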

Clc1cc(Cl)c(-c2cc(Cl)c(Cl)cc2Cl)cc1Cl
inactive: Potency [1] > 92 µM | Potency [2] > 92 µM | Potency [3] > 92 µM | Potency [4] > 92 µM | Potency [6] > 92 µM | activity change, negative = cytotoxicity [8] -24.8% | Potency [9] | Potency [10] | Potency [11] | activity change, negative = cytotoxicity [12] -5.09% [at 91.7 µM] | outcome [13] | outcome [14] | caspase-3 activation [15] 0.996% | outcome [16] | outcome [17] | outcome [18] | outcome [19] | outcome [20] | outcome [21] | outcome [22] | outcome [23]
active: Potency [5] 24.3 µM | activity change, negative = cytotoxicity [7] -93.1%
